This is a sample that favours compounds with a hit; in the whole collection about 6.8% have one here.
Pf Dd2 inh: P. falciparum Dd2 growth inhibitors, primary screen, SYBR Green fluorescence, single dose replicates | 72 h; stronger effect = lower value | actives 2.3% (n = 94,000) | activity change, % at 10 µM | AID 1159554, 2015; in the data active means activity change below about -80%; inconclusive means no clear call, values can overlap the other calls
T cruzi growth-1: T. cruzi intracellular proliferation inhibitors, primary screen, cell-based, beta-gal Tulahuen parasites, NIH3T3 host, luminescence; T. cruzi beta-gal in NIH3T3, GalScreen luminescence, 90 h; AID 624255, 2012; actives 5.9% (n = 77,000); inhibition, % at 8.34 µM;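 active means mean inhibition above about 93%, with at least 55% of replicates each passing it, limit read from the data, passing the limit was not always enough; inconclusive means only one of those two conditions holds; inactive means neither condition holds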
C diff HTS: C. difficile growth inhibitors, primary screen, HTS; actives 0.25% (n = 86,000); growth activity, negative = inhibition, % at 16 µg/mL (by protocol); Clostridium difficile clinical isolate growth, OD600, 24 h; stronger effect = lower value;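 active means mean growth activity at or below -80% and every replicate also at or below -80%; inconclusive means mean at or below -80% but some replicate above -80%; inactive means mean growth activity above -80%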;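 further: 0% = DMSO wells and -100% = levofloxacin 16 µg/mL wells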
T cruzi growth-2: T. cruzi intracellular proliferation inhibitors, confirmation, cell-based, NIH3T3 host, beta-gal parasite, luminescence, cherry-pick. shares compounds with T cruzi growth-1. T. cruzi beta-gal in NIH3T3, GalScreen luminescence, 90 h. actives 72% (n = 5,600). inhibition, % at 8.35 µM;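 active means mean replicate inhibition above about 95% and at least 55% of replicates individually reaching it, limit read from the data; inconclusive means only one of the two criteria is met; inactive means neither criterion is met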
T cruzi growth-3: inhibitors of intracellular T. cruzi replication, confirmation, NIH3T3 host cells, beta-gal parasites, cherry-pick, set 2. T. cruzi beta-gal in NIH3T3, GalScreen luminescence, 90 h. shares compounds with T cruzi growth-1. AID 651740, 2012. inhibition, % at 2.09 µM. actives 21% (n = 5,600);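 active means mean inhibition above about 95%, with at least 55% of replicates also reaching it, limit read from the data; inconclusive means meets just one of the two conditions; inactive means meets neither condition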;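 further: plate controls were neutral control median for no effect and positive control median for full effect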
3T3 cytotox: cytotoxicity in mouse NIH/3T3 fibroblasts, confirmation, cytotoxicity control for T. cruzi proliferation inhibitor project, cell-based, cherry-pick, single point; shares compounds with T cruzi growth-1; NIH/3T3 viability, CellTiter-Glo ATP luminescence, 90 h; cytotoxicity (signal decrease), % at 8.35 µM; actives 14% (n = 5,600); AID 651742, 2012;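 active means mean signal decrease across replicates above about 35% based on untreated-well scatter, with enough replicates individually passing, limit read from the data; inconclusive means no rule stated though some were filed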;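 further: 0% = median of neutral control wells and 100% = median of positive control wells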
NIH3T3 tox 2: NIH/3T3 fibroblast cytotoxicity, confirmation, cytotoxicity control, cell-based, cherry-pick, single point, set 2; shares compounds with T cruzi growth-1; NIH/3T3 viability, CellTiter-Glo ATP luminescence, 90 h; inhibition, % at 24.9 µM; actives 56% (n = 5,600);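 active means mean loss of cell viability signal at or above a set limit, and enough replicates individually reaching it; inconclusive means meets only the mean limit or only the replicate share; inactive means meets neither condition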;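 further: 0% = median of neutral control wells and 100% = median of positive control wells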
The depositor's hits bear a star.

How did C[C@@H]1CCCCO[C@@H](CN(C)Cc2ccc3c(c2)OCO3)[C@H](C)CN([C@@H](C)CO)C(=O)c2cc(NC(=O)Nc3cccc4ccccc34)ccc2O1 do in these assays?
Pf Dd2 inh: -72; T cruzi growth-1: inconclusive; C diff HTS: 15; T cruzi growth-2: 104*; T cruzi growth-3: inconclusive; 3T3 cytotox: 13; NIH3T3 tox 2: 47*

Results for C[C@H]1CN([C@@H](C)CO)C(=O)c2cc(C#CC3(O)CCCC3)cnc2O[C@@H]1CN(C)C(=O)C1CCOCC1 ?
Pf Dd2 inh: 33

What do the screens show for `Cc1ccc(S(=O)(=O)Nc2ccc3c(c2)C(=O)N([C@@H](C)CO)C[C@@H](C)[C@@H](CN(C)CC2CC2)OCCCC[C@@H](C)O3)cc1`?
Pf Dd2 inh: -28; T cruzi growth-1: inconclusive; C diff HTS: -3; T cruzi growth-2: 81; T cruzi growth-3: 26; 3T3 cytotox: -13; NIH3T3 tox 2: -14

Results for C[C@@H]1CCCCO[C@@H](CN(C)CC2CC2)[C@H](C)CN([C@@H](C)CO)C(=O)c2cc(NC(=O)Nc3ccc(F)cc3)ccc2O1 ?
Pf Dd2 inh: -23; T cruzi growth-1: 103*; C diff HTS: 6; T cruzi growth-2: 87; T cruzi growth-3: -45; 3T3 cytotox: -16; NIH3T3 tox 2: -21

How did C[C@@H]1CCCCO[C@@H](CN(C)Cc2ccc(C(F)(F)F)cc2)[C@H](C)CN([C@@H](C)CO)C(=O)c2cc(N(C)C)ccc2O1 do in these assays?
Pf Dd2 inh: -2; T cruzi growth-1: 93; C diff HTS: 17

Results for C[C@@H]1CN([C@H](C)CO)C(=O)c2cc(NC(=O)NC3CCCCC3)ccc2O[C@@H](C)CCCCO[C@@H]1CN(C)S(=O)(=O)c1ccccc1 ?
Pf Dd2 inh: -71; T cruzi growth-1: 48; C diff HTS: 3

Results for O=C(Cc1ccccn1)NCC[C@H]1CC[C@@H](NC(=O)Nc2ccc(Cl)cc2)[C@@H](CO)O1 ?
Pf Dd2 inh: -26; T cruzi growth-1: -56; C diff HTS: 1

Results for Cc1noc(C)c1NC(=O)Nc1ccc2c(c1)C(=O)N([C@@H](C)CO)C[C@@H](C)[C@@H](CN(C)S(=O)(=O)c1ccc(F)cc1)O2 ?
Pf Dd2 inh: 5; T cruzi growth-1: 9; C diff HTS: -1

Results for CO[C@H]1CN(C)C(=O)c2cc(NC(=O)Nc3ccc(Cl)cc3)ccc2OC[C@H](C)NC[C@@H]1C ?
Pf Dd2 inh: 22; T cruzi growth-1: -32; C diff HTS: -4

How did Cc1noc(C)c1S(=O)(=O)Nc1ccc2c(c1)C(=O)N([C@@H](C)CO)C[C@@H](C)[C@H](CN(C)C(=O)Nc1ccc(C(F)(F)F)cc1)OCCCC[C@@H](C)O2 do in these assays?
Pf Dd2 inh: -14; T cruzi growth-1: 106; C diff HTS: -6

How did C[C@@H]1CCCCO[C@H](CN(C)C(=O)Nc2ccc(F)cc2)[C@H](C)CN([C@@H](C)CO)C(=O)c2cc(NC(=O)Nc3ccc(F)cc3)ccc2O1 do in these assays?
Pf Dd2 inh: -52

How did COc1cccc(NC(=O)N(C)C[C@H]2Oc3cc(C#Cc4ccc(F)cc4)ccc3S(=O)(=O)N([C@H](C)CO)C[C@@H]2C)c1 do in these assays?
Pf Dd2 inh: -67; T cruzi growth-1: 94*; C diff HTS: 1; T cruzi growth-2: 102*; T cruzi growth-3: 81; 3T3 cytotox: -10; NIH3T3 tox 2: 5

Results for Cc1ccc(S(=O)(=O)Nc2ccc3c(c2)C(=O)N([C@H](C)CO)C[C@@H](C)[C@@H](CN(C)S(=O)(=O)c2ccccc2)OCCCC[C@@H](C)O3)cc1 ?
Pf Dd2 inh: -64; C diff HTS: -11

How did Cc1ccc(S(=O)(=O)Nc2ccc3c(c2)C(=O)N([C@H](C)CO)C[C@H](C)[C@H](CN(C)S(=O)(=O)c2ccccc2)OCCCC[C@@H](C)O3)cc1 do in these assays?
Pf Dd2 inh: -34; T cruzi growth-1: 45; C diff HTS: -3

How did CN(C)C(=O)[C@@H]1[C@@H](CO)[C@@H]2Cn3c(ccc(-c4cccc(F)c4)c3=O)[C@@H]2N1C(=O)c1cnccn1 do in these assays?
T cruzi growth-1: 57; C diff HTS: -2

How did CO[C@H]1CN(C)C(=O)c2cc(NC(=O)c3cc(C)on3)ccc2OC[C@H](C)N(C(=O)C2CC2)C[C@H]1C do in these assays?
Pf Dd2 inh: -76; T cruzi growth-1: 61; C diff HTS: -2

What do the screens show for `C[C@H]1CCCCO[C@@H](CN(C)C(=O)Nc2ccc3c(c2)OCO3)[C@@H](C)CN([C@@H](C)CO)C(=O)c2cc(NC(=O)Cc3ccccc3)ccc2O1`?
Pf Dd2 inh: -60; T cruzi growth-1: inconclusive; C diff HTS: -1; T cruzi growth-2: 103*; T cruzi growth-3: 11; 3T3 cytotox: 6; NIH3T3 tox 2: -9

How did C[C@H](CO)N1C[C@H](C)[C@@H](CN(C)Cc2cccnc2)Oc2cc(-c3ccncc3)ccc2S1(=O)=O do in these assays?
Pf Dd2 inh: -31; T cruzi growth-1: 82; C diff HTS: 6

Results for Cc1cccc(S(=O)(=O)N2CC[C@@H]3[C@@H](CO)Nc4ccc(-c5ccccc5F)cc4[C@@H]32)c1 ?
Pf Dd2 inh: 17; T cruzi growth-1: 1; C diff HTS: 1

What do the screens show for `Cc1noc(C)c1S(=O)(=O)Nc1ccc2c(c1)C(=O)N([C@@H](C)CO)C[C@@H](C)[C@@H](CN(C)Cc1ccc(C(F)(F)F)cc1)OCCCC[C@@H](C)O2`?
Pf Dd2 inh: -18; T cruzi growth-1: 99*; T cruzi growth-2: 94; T cruzi growth-3: 112*; 3T3 cytotox: 19; NIH3T3 tox 2: 106*

What do the screens show for `C[C@H](CO)N1C[C@H](C)[C@H](CN(C)C(=O)Nc2ccccc2)Oc2ncc(/C=C/c3ccccc3)cc2C1=O`?
Pf Dd2 inh: -69; T cruzi growth-1: 97*; C diff HTS: -2; T cruzi growth-2: 98*; T cruzi growth-3: 65; 3T3 cytotox: 36*; NIH3T3 tox 2: 90*

Results for C[C@H]1CN([C@@H](C)CO)S(=O)(=O)c2ccc(C3=CCCCC3)cc2O[C@@H]1CN(C)S(C)(=O)=O ?
Pf Dd2 inh: 45; T cruzi growth-1: -9; C diff HTS: -9

How did COc1cccc(CN2CCCCN3[C@H](CO)[C@H](c4ccc(-c5cccc(C#N)c5)cc4)[C@@H]3C2)c1 do in these assays?
Pf Dd2 inh: -64; T cruzi growth-1: 111*; C diff HTS: 28; T cruzi growth-2: 108*; T cruzi growth-3: 101*; 3T3 cytotox: 11; NIH3T3 tox 2: 102*

What do the screens show for `CN(C)C(=O)c1cccc(-c2ccc3c(c2)[C@@H]2[C@@H](CCN2S(=O)(=O)c2cn(C)cn2)[C@H](CO)N3)c1`?
Pf Dd2 inh: 29; T cruzi growth-1: inconclusive; C diff HTS: -3; T cruzi growth-2: 96*; T cruzi growth-3: 66; 3T3 cytotox: -11; NIH3T3 tox 2: -23
